Where “and” joins values, the source holds several entries; their conditions need not be identical. Equal entries are not always repeated. Among all 110,000 compounds or so, about 190 (0.17%) were called active. Rule as the data show it: active = inhibition above about 50%; inactive = the rest. The sample as a whole holds a higher share of actives than the screen did. Entries with a potency or affinity are not part of this list. A structure can be active in one record and inactive in another.
Target: Dual specificity protein phosphatase 6 (Rattus norvegicus) (UniProt Q64346)
Sequence (Q64346 whole entry, looked up): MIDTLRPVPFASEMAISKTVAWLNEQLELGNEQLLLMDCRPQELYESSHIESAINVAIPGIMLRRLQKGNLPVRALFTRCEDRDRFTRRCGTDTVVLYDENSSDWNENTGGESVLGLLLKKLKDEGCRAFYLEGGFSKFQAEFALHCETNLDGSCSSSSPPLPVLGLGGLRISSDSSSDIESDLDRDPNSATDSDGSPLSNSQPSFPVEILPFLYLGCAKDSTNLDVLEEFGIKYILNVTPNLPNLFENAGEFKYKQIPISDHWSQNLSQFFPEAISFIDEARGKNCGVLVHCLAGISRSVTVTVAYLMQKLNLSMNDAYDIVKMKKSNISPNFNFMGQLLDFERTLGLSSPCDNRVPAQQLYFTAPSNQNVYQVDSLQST
Test: inhibition of rat DUSP6 enzyme activity – biochemical, in vitro, primary screen (AID 425);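 also: plate controls were vehicle for no effect and reference inhibitor for full effect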
Conditions: recombinant MKP-3 phosphatase activity, fluorescence; at 20 µM; stronger effect = higher value

| SMILES | inhibition |
| --- | --- |
| Cc1ccc(S(=O)(=O)N2CCN(Cc3ccccc3[N+](=O)[O-])CC2)cc1 | 3.5% (inactive) |
| O=C(Nc1ccccc1Cl)c1cccc(F)c1 | 0.5% (inactive) |
| CCOc1ccc2nc(SC3CC(=O)N(c4ccccc4C)C3=O)sc2c1 (centres undefined) | 0.7% (inactive) |
| Cc1ccc(S(=O)(=O)/N=C2\C=C(Sc3ncn[nH]3)C(=O)c3ccccc32)cc1 | 98.1% (active) |
| COc1cc(/C=C2\NC(=S)NC2=O)ccc1OC(=O)C12CC3CC(CC(C3)C1)C2 | -2.6% (inactive) |
| Cn1c(O)c(/C=C2/C=CC=N2)c(=O)n(-c2ccccc2)c1=S | 95.6% (active) |
| CCC(C)(C)NC(=O)C1CCN(c2nc(C)cc(C)n2)CC1 | -18.2% (inactive) |
| COc1cc(/C=C2\SC(=S)N(c3ccc(C)cc3C)C2=O)cc(Br)c1O | -2.7% (inactive) |
| CC(=O)c1ccc2c(c1)C1C=CCC1C(c1ccc(Cl)cc1)N2 (centres undefined) | 14.4% (inactive) |
| CC1CC(=O)c2cnc(NCC3CCCO3)nc2C1 (centres undefined) | -7.6% (inactive) |
| Cc1ccc(-n2ncc(C(=O)N3CCc4ccccc4C3)c2NC(=O)c2ccco2)cc1C | -7.8% (inactive) |
| Cc1c(Cl)ccc2c1NC(C(=O)O)C1CC=CC21 (centres undefined) | 107% (active) |
| O=C(/C=C/c1ccco1)/C=C/c1ccc(-c2ccc(Cl)c(Cl)c2)o1 | 75.1% (active) |
| COc1cc(/C=N/NC(=O)c2cccc([N+](=O)[O-])c2)cc(I)c1O | -0.4% (inactive) |
| O=c1[nH]c(=O)n(-c2ccccc2Cl)c(O)c1C=C1C=CC=N1 | 3.3% (inactive) |
| CN(C)CCCNC(=O)c1ccc(F)cc1 | -0.5% (inactive) |
| O=C1NN(c2ccccc2)C(=O)/C1=C/c1ccc(-c2ccccc2)o1 | 7.9% (inactive) |
| c1ccc(Cn2ncc3c(N4CCN(c5ccccn5)CC4)ncnc32)cc1 | 6.4% (inactive) |
| O=C(NN1C(=O)/C(=C/c2cc3c(cc2[N+](=O)[O-])OCO3)SC1=S)c1ccccc1Cl | 8.9% (inactive) |
| CCOc1ccc(N(CC(=O)NCc2ccc(Cl)cc2)S(C)(=O)=O)cc1 | -2.6% (inactive) |
| COc1cccc2c(Cl)c(CC=C(Cl)Cl)c(C)nc12 | 74.2% (active) |
| COc1ccc(/C=C2\NC(=O)c3ccccc3C2=O)cc1 | 121% (active) |
| Cc1ccc(-n2nc(-c3ccccc3)c3c2C(=O)C=CC3=O)cc1 | 38.9% (inactive) |
| Cc1ccc2c(c1)C1C=CCC1C(c1ccccc1[N+](=O)[O-])N2 (centres undefined) | 7% (inactive) |

| SMILES | inhibition |
| --- | --- |
| COc1ccc(C(=O)/C=C/c2c(Cl)cccc2Cl)cc1 | 10.2% (inactive) |
| Cc1c(Cl)cccc1N=C1NC(=O)/C(=C/c2ccc(O)c([N+](=O)[O-])c2)S1 | 18.5% (inactive) |
| O=C(O)c1cc(-c2ccc(/C=C3/Sc4ccccc4C3=O)o2)ccc1O | 84.4% (active) |
| CC(=O)Nc1ccc(S(=O)(=O)Nc2cc(C)ccc2C)cc1 | 0.4% (inactive) |
| COc1ccc(/C=C2/C(=N)N3N=C(C(C)C)SC3=NC2=O)cc1OC | 0% (inactive) |
| COc1ccc2noc3c2c1C(=O)c1ccccc1-3 | 102% (active) and -3.3% (inactive) |
| Cc1ccc(C)n1-c1ccc(CC(=O)O)cc1 | 25.5% (inactive) |
| O=C1c2ccccc2-c2onc3ccc(NC4CCCCC4)c1c23 | -1.7% (inactive) |
| COc1cc(NC(=O)c2cc3nc(-c4ccccc4)cc(C)n3n2)c(OC)cc1Cl | 10.6% (inactive) |
| CSc1nsc(SC)c1NC(=O)OCc1ccccc1 | -3.9% (inactive) and 1.7% (inactive) |
| O=C1C=C/C(=N\S(=O)(=O)c2cccc([N+](=O)[O-])c2)c2ccccc21 | 78.3% (active) |
| CC(=O)Nc1ccc(S(=O)(=O)/N=C2/NC(=O)CS2)cc1 | -0.8% (inactive) |
| CCC1=NN2C(=N)/C(=C/c3ccc(OC)c(OC)c3)C(=O)N=C2S1 | -3.5% (inactive) |
| CSc1nc(N2CCN(CCO)CC2)c2sc3nc(-c4ccco4)c4c(c3c2n1)CCC4 | 0.5% (inactive) |
| Oc1cccc(C=Nc2ccccc2)c1O | 120% (active) |
| CCOC(=O)c1c(C)[nH]c(/C=C(/C#N)C(N)=NCc2ccccc2)c1O | 1.3% (inactive) |
| Cc1nc(C)n(CC(O)COc2ccc3c(c2)CCC3)n1 (centres undefined) | -16.3% (inactive) |
| COc1cc2c(C#N)c(N3CCCCC3)nc(N)c2c(N)n1 | 8% (inactive) |
| CCOc1cc(C=C2C(=O)c3ccccc3C2=O)ccc1OCc1ccc(Cl)cc1Cl | 2% (inactive) |
| Cc1cc(N)ccc1-n1c(C)ccc1C | -1.5% (inactive) |
| CCOC(=O)N1CCC(N2C(=O)c3ccccc3C2=O)CC1 | 1.8% (inactive) |
| CC(=O)Nc1ccc(S(=O)(=O)NC(CC(=O)O)c2ccc(OC(C)C)cc2)cc1 (centres undefined) | 7.9% (inactive) |
| CCOC(=O)c1nc2ccccc2s1 | -6.5% (inactive) |
| O=C(c1ncc[nH]1)c1ccccc1C(=O)N1CCOCC1 | 1.3% (inactive) |

| SMILES | inhibition |
| --- | --- |
| CCN(CC)c1ccc(/C=C2/SC(=O)N(CNc3ccc(OC)c(Cl)c3)C2=O)cc1 | 2.6% (inactive) |
| O=C1/C(=C/c2cc3c(cc2[N+](=O)[O-])OCO3)Sc2ccccc21 | -0.9% (inactive) |
| COc1ccc(C2(O)CC3CCC(C2)N3c2cc(C)nc(-c3ccccc3)n2)cc1 (centres undefined) | 7.5% (inactive) |
| O=C1NC(=S)N(c2cccc(Cl)c2)C(=O)/C1=C\c1ccc(N2CCCC2)cc1 | 19.3% (inactive) |
| O=C(CCC1CCCC1)Nc1cccc(F)c1 | -0.4% (inactive) |
| O=[N+]([O-])c1cccc2c1NC(c1ccccc1F)C1CC=CC21 (centres undefined) | 2.2% (inactive) |
| CCOc1ccc(N2C(=O)/C(=C/c3ccc(OCc4cccc(C(=O)O)c4)cc3)C(=O)NC2=S)cc1 | -1.9% (inactive) |
| COc1ccccc1/C=C1\SC(=S)N(Cc2ccco2)C1=O | 0.9% (inactive) |
| Cc1c(CCC(=O)O)c(=O)oc2cc(O)ccc12 | 2.4% (inactive) |
| CCC(=O)Nc1c(C#N)c2nc3ccccc3nc2n1-c1ccc(C)cc1 | 1.4% (inactive) |
| CCOc1ccc(NCC(=O)N/N=C/c2cc([N+](=O)[O-])ccc2O)cc1 | 5.2% (inactive) |
| CCOC(=O)CNC(=S)Nc1ccc(F)cc1 | 1.8% (inactive) |
| Cc1ccc(-c2ccc(C=C3C(=O)N(C)C(=O)N(C)C3=O)o2)cc1[N+](=O)[O-] | -5.2% (inactive) |
| O=S1(=O)N=C2CCCN2C(c2ccc(F)cc2)N1 (centres undefined) | -14.7% (inactive) |
| Oc1ccc(C2Nc3ccc4ccccc4c3C3C=CCC32)cc1 (centres undefined) | 2.7% (inactive) |
| C=CCN1C(=O)/C(=C\c2ccc(-c3ccc([N+](=O)[O-])cc3)o2)C(=O)NC1=S | 25.4% (inactive) |
| O=C(O)C1Nc2c(cccc2[N+](=O)[O-])C2C=CCC12 (centres undefined) | 79% (active) |
| Nn1c(SCC(=O)NC2CCCCC2)nnc1-c1ccccc1 | -1.2% (inactive) |
| CCOC(=O)C1=C(C)N=c2s/c(=C\c3ccc(OCC)cc3)c(=O)n2C1c1ccccc1 (centres undefined) | 2.8% (inactive) |
| O=C(CN1CCN(Cc2ccccc2Cl)C1=O)NC1CCCCCCC1 | -3.3% (inactive) |
| Cc1cc(C)nc(Sc2c(C)nn(-c3ccccc3)c2C)n1 | -0.6% (inactive) |
| Cc1ccc(N2C(=O)NC(=O)/C(=C\c3ccc(I)o3)C2=O)cc1 | 5.4% (inactive) |
| CC(=O)N1CCC(C(=O)Nc2ccccc2)(N(Cc2ccccc2)C(=O)c2cccnc2)CC1 | -4.2% (inactive) |
| Cc1c(C)n(O)c2ccc3nonc3c12 | 2.7% (inactive) |

| SMILES | inhibition |
| --- | --- |
| COc1ccc(/C=C/C(=O)NCC(C)NC(=O)/C=C/c2ccc(OC)c(OC)c2)cc1OC (centres undefined) | 1.7% (inactive) |
| Brc1cccc(CN2CCN(C3CCN(Cc4ccccc4)CC3)CC2)c1 | 3.4% (inactive) |
| COC(=O)c1ccc(-c2ccc(/C=N\Nc3ccc([N+](=O)[O-])cn3)o2)cc1 | 5.2% (inactive) |
| Cc1ccc(-c2nc(-c3cc4cc([N+](=O)[O-])c(O)cc4oc3=O)cs2)cc1 | -1.3% (inactive) |
| O=C1NC(=S)N/C1=C/c1ccc(-c2cccc(Br)c2)o1 | 0.8% (inactive) |
| Cc1ccc(C2SCC(=O)N2CCCN(C)C)cc1 (centres undefined) | -0.2% (inactive) |
| N#Cc1c(N2CCCCC2)nc(N2CCCCC2)c2c1CCN(Cc1ccccc1)C2 | 3.8% (inactive) |
| CCc1ccc(-n2c(C)cc(/C=N/NC(=O)c3cccnc3)c2C)cc1 | 6.1% (inactive) |
| CCCOc1ccc(C(=O)Nc2ccc(C)cc2[N+](=O)[O-])cc1 | 2.7% (inactive) |
| Oc1c(Br)cc(Br)cc1C=Nc1ccc(Cl)c2cccnc12 | 98.2% (active) |
| O=C(COc1ccc(=O)n(-c2ccccc2)n1)Nc1ccccc1 | 1.2% (inactive) |
| Cc1ccc(-c2nnn(CC(=O)N(Cc3ccccc3)C(C(=O)NC3CCCC3)c3ccncc3)n2)o1 (centres undefined) | -0.8% (inactive) |
| O=C1NC(=S)N/C1=C/c1ccc2c(c1)OCO2 | 5.3% (inactive) |
| O=C1NC(=O)N(c2ccc(Br)cc2)C(=O)/C1=C/c1ccco1 | 46.2% (inactive) |
| Cc1onc(-c2ccccc2Cl)c1C(=O)NCc1cccs1 | 5.5% (inactive) |
| COc1ccc(S(=O)(=O)N=C2C=CC(=NS(=O)(=O)c3ccc(OC)cc3)C=C2)cc1 | 1.8% (inactive) |
| CC(C)(C)c1cnnn1-c1ccc(NC(=O)c2ccc3c(c2)OCO3)cc1 | -6.9% (inactive) |
| O=C(O)/C=C/c1ccc(-c2ccc(Cl)c(Cl)c2)o1 | -3.2% (inactive) |
| COc1ccc(S(=O)(=O)Nc2cccc([N+](=O)[O-])c2C)cc1 | -0.4% (inactive) |
| CN(C)c1ccc(C(C2=C(O)CC(C)(C)CC2=O)C2=C(O)CC(C)(C)CC2=O)cc1 | 3.2% (inactive) |
| CC(C)Cn1c(=S)[nH]c2sc3c(c2c1=O)CC(C)(C)OC3 | 3.9% (inactive) |
| O=C(O)CCCCCN1C(=O)/C(=C2/C(=O)N(CC(=O)O)c3ccccc32)SC1=S | 1% (inactive) |

— PubChem BioAssay AID425 (Sanford-Burnham Center for Chemical Genomics, 2006)
